Inconclusive results are not listed. Unmarked numbers belong to inactive results. Activity calls are given as the source filed them. Calls follow the shape of the dose curve; as a rule, active = well fitted curve in the direction sought with a large enough effect; inconclusive = small, poorly fitted or top-dose-only effect, or another doubt; inactive = no such curve, though single readings can be large or run the other way.
Assay: Followup screen for small molecules that induce DNA re-replication in MCF 10A normal breast cells
Settings: MCF 10A DNA re-replication, Hoechst nuclear intensity, 48 h; series mostly up to 46.1 µM; re-replication activation: at the top concentration
Description: NIH Molecular Libraries Probe Production Network [MLPCN] NIH Chemical Genomics Center [NCGC] MLPCN Grant: Fast Track K99 CA136555 Assay Provider: Melvin DePamphilis, NICHD, NIH Assay Overview Eukaryotic cells normally restrict genome duplication to once per cell division. When this process is aberrant, DNA re-replication occurs when cells reinitiate DNA replication before the first round of replication is complete. DNA re-replication induces the DNA damage response, arrests cell proliferation, and triggers apoptosis. The cell cycle components cyclin A, Cdt-1, Cdc6 and geminin are critical regulators of this process and their misregulation results in DNA re-replication in normal and cancer cells. To identify compounds that induce re-replication in normal cells, an image-based assay was used to measure DNA content of nuclei, as detected by the fluorescent DNA binding dye, Hoechst. Cell nuclei were imaged by a fluorescence scanning plate imager and compounds that induce DNA re-replication were identified by the increase of nuclei with elevated fluorescence intensity.
Assay Protocol Summary For screening, 250 cells in 5 uL/well were dispensed into black clear 1536-well plates (Aurora) using a solenoid-based dispenser. Following transfer of 23 nL compound or DMSO vehicle by a pin tool, the plates were incubated 48 hr at 37 C and 5% CO2. After addition of 1 uL/well Hoescht stain, the plates were incubated 40 min at 37 C, 5% CO2 and total intensity of fluorescent objects (nuclei) were enumerated by an Acumen Explorer Ex3 (TTP LabTech) fluorescence scanning plate imager (405 nm excitation, 500-530 nm emission). Keywords: NIH Roadmap, MLPCN, MLI, MLSMR, qHTS, NCGC, DNA replication, cancer

Structure (SMILES) | Potency | re-replication activation
CC(=O)[O-].CCN(CC)C(=S)SSC(=S)N(CC)CC.[Cu+] | 190 nM (active) | 
CS(C)=O.[Cl-].[Cl-].[Cu+2] |  | -11.4%
CCN(CC)C(=S)SSC(=S)N(CC)CC | 21300 nM (active) | 
CCN(CC)C(=S)SSC(=S)N(CC)CC.[Cl-].[Cl-].[Cu+2] | 95 nM (active) | 
CC(=O)[O-].CS(C)=O.[Cu+] |  | -7.36%
